Here are results for 33 compounds from the supplement of paper PMC12024424.

Counter-ions that a name gives are not always drawn.

The subject of this assay is Staphylococcus aureus Sa2 (MRSA, cystic fibrosis isolate). In words: growth reduction vs untreated control (OD550); higher = stronger antibacterial activity. The conditions noted are these: 0.1 mM; 24 h. As to the method: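 Single-dose screen of the MedChem Express Drug Repurposing Library (0.1 mM, 1% DMSO) against planktonic MRSA S. aureus Sa2 (CF isolate) in TSB in 96-well plates, 37 °C aerobic, 24 h. Assays were run in triplicate and repeated twice.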
`C=CC(=O)Nc1cc(Nc2nccc(-c3cn(C4CC4)c4ccccc34)n2)c(OC)cc1N(C)CCN(C)C` [Almonertinib] showed a growth reduction of 100%.

`COc1cc(C(=O)O)ccc1NC(=O)[C@@H]1N[C@@H](CC(C)(C)C)[C@](C#N)(c2ccc(Cl)cc2F)[C@H]1c1cccc(Cl)c1F` [Idasanutlin] displayed a growth reduction of 100%.

The compound `O=C(O)Cc1ccc(Cc2cc(-c3cccc(Cl)c3)nc(C(F)(F)F)c2)cc1` showed a growth reduction of 100%.

The compound `Cc1ccc(-n2[nH]c(C)c(N=Nc3cccc(-c4cccc(C(=O)O)c4)c3O)c2=O)cc1C` [Eltrombopag (Olamine)] came in with a growth reduction of 95.9%.

In turn, `O=C(O)c1ccc2nc(-c3cc(Cl)cc(Cl)c3)oc2c1` [Tafamidis] registered a growth reduction of 99.5%.

For `Cc1c(CN(C)C(=O)/C=C/c2cnc3c(c2)CCC(=O)N3)oc2ccccc12`, the growth reduction worked out at 100%.

Compound `O=c1[nH]c(=O)n([C@H]2C[C@H](O)[C@@H](CO)O2)cc1/C=C/Br` [Brivudine] came in with a growth reduction of 100%.

`CNC(=O)c1ccc(Nc2ncc(C(F)(F)F)c(NCc3nccnc3N(C)S(C)(=O)=O)n2)cc1` [Defactinib]: the growth reduction is 96.2%.

Regarding `Cc1nc2sccn2c(=O)c1CCN1CCC(=C(c2ccc(F)cc2)c2ccc(F)cc2)CC1` [Ritanserin], the growth reduction worked out at 97.5%.

For `C[C@@H](O[C@H]1OCCN(Cc2n[nH]c(=O)[nH]2)[C@H]1c1ccc(F)cc1)c1cc(C(F)(F)F)cc(C(F)(F)F)c1` [Aprepitant], the growth reduction was 98.2%.

In turn, `COc1cccc2c1C(=O)c1c(O)c3c(c(O)c1C2=O)C[C@@](O)(C(=O)CO)C[C@@H]3O[C@H]1C[C@H](N)[C@H](O)[C@H](C)O1` [Doxorubicin (hydrochloride)] yielded a growth reduction of 96.1%.

`CCCCCc1ccc(C=CC(=O)Nc2ccccc2C(=O)O)cc1` [N-(p-amylcinnamoyl) Anthranilic Acid] yielded a growth reduction of 100%.

Turning to `CC(C)(C)c1cc(-c2cc(-c3ccc(C(=O)O)cc3)ccc2OCCO)ccc1N1CCCC1` [Trifarotene], the growth reduction came to 100%.

Take `Clc1ccc(Nc2nnc(Cc3ccncc3)c3ccccc23)cc1` [Vatalanib (dihydrochloride)]: the growth reduction is 100%.

In the case of `CCCCCCCCCCCCCCCC[N+](C)(C)CCN(Cc1ccc(OC)cc1)c1ncccn1` [Thonzonium (bromide)], the growth reduction worked out at 100%.

For `C=CC[C@@H]1/C=C(\C)C[C@H](C)C[C@H](OC)[C@H]2O[C@@](O)(C(=O)C(=O)N3CCCC[C@H]3C(=O)O[C@H](/C(C)=C/[C@@H]3CC[C@@H](O)[C@H](OC)C3)[C@H](C)[C@@H](O)CC1=O)[C@H](C)C[C@@H]2OC` [Tacrolimus (monohydrate)], the growth reduction is 100%.

Turning to `O/N=c1\cc(-c2cc3sccc3cn2)oc2ccc(CCCN3CCOCC3)cc12` [Foliglurax (monohydrochloride)], the growth reduction was found to be 100%.

`C=C1C[C@H]2[C@@H]3CCC4=CC(=O)CC[C@@H]4[C@H]3CC[C@]2(C)[C@@]1(OC(C)=O)C(C)=O` [Nestoron] registered a growth reduction of 93.2%.

As to `NC(=O)N1c2ccccc2C[C@H](O)c2ccccc21` [Eslicarbazepine], the growth reduction was determined as 92.7%.

With `CCN1CCN(c2ccc(Nc3cc(N(C)C(=O)Nc4c(Cl)c(OC)cc(OC)c4Cl)ncn3)cc2)CC1` [Infigratinib], the growth reduction was 100%.

For `CN1CCN(c2ccc3nc(-c4c(N)c5c(F)cccc5[nH]c4=O)[nH]c3c2)CC1` [Dovitinib (lactate)], the growth reduction came out at 96%.

The compound `CN1CCN(c2ccc(C(=O)Nc3n[nH]c4ccc(Cc5cc(F)cc(F)c5)cc34)c(NC3CCOCC3)c2)CC1` [Entrectinib] returned a growth reduction of 100%.

The compound `CCCCCOc1ccccc1/C(=C\SC)n1ccnc1` [Neticonazole (hydrochloride)] showed a growth reduction of 100%.

In turn, `C=CC(=O)Nc1cc(Nc2nccc(-c3cn(C)c4ccccc34)n2)c(OC)cc1N(C)CCN(C)C` [Osimertinib (dimesylate)] had a growth reduction of 100%.

In the case of `Nc1ccn([C@@H]2O[C@H](CO)[C@@H](O)C2(F)F)c(=O)n1` [Gemcitabine (hydrochloride)], the growth reduction came out at 100%.

The compound `CC1(S(=O)(=O)O)CC(=O)c2ccccc2C1=O` (stereo not drawn) [Menadione bisulfite (sodium)] registered a growth reduction of 99.5%.

In turn, `CC(OC(=O)NCC1(CC(=O)O)CCCCC1)OC(=O)C(C)C` (stereo not drawn) [Gabapentin enacarbil] registered a growth reduction of 90.4%.

Compound `Clc1ccc(CSC(Cn2ccnc2)c2ccc(Cl)cc2Cl)cc1` (stereo not drawn) [Sulconazole (nitrate)] registered a growth reduction of 93.4%.

`Cc1cn(-c2cc(NC(=O)c3ccc(C)c(Nc4nccc(-c5cccnc5)n4)c3)cc(C(F)(F)F)c2)cn1` [Nilotinib] had a growth reduction of 100%.

In turn, `Cc1cc(-c2nc(CN3CCNCC3)no2)cc2c1C(=O)N(Cc1ccc(OC(F)(F)F)cc1)C2` returned a growth reduction of 100%.

Turning to `O=c1[nH]c(=O)n([C@H]2C[C@H](O)[C@@H](CO)O2)cc1F` [Floxuridine], the growth reduction was determined as 100%.

As for `Clc1ccc(COC(Cn2ccnc2)c2ccc(Cl)cc2Cl)cc1` (stereo not drawn) [Econazole (nitrate)], the growth reduction was 100%.

`CC(C)c1c(C(=O)Nc2ccccc2)c(-c2ccccc2)c(-c2ccc(F)cc2)n1CC[C@@H](O)C[C@@H](O)CC(=O)O` [Atorvastatin (hemicalcium salt)] displayed a growth reduction of 99.7%.
